Experimental data as given in PubChem BioAssay AID687001 (Broad Institute, 2013).
Results with a measured potency or affinity are listed apart. Values without a mark were called inactive.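 Rule for the calls: active = signal-lowering compounds whose fitted half-maximal concentration is at or below twice the top tested dose in every run; inconclusive = runs disagree, flat 30 to 70% inhibition, or poor curve fit; inactive = the rest.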

molecular target: Protein S100-A4 (Homo sapiens) (UniProt P26447); experiment: human S100A4 peptide interaction inhibition curves – biochemical, fluorescence polarization, cherry-picked hits, dose response (AID 687001); settings: FP, S100A4/TAMRA-myosin IIA peptide binding; series mostly up to 11 µM; activity change, negative = inhibition: at the top concentration;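 note: 0% = DMSO neutral control wells and -100% = TFP positive control wells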
Sequence (P26447 whole entry, looked up): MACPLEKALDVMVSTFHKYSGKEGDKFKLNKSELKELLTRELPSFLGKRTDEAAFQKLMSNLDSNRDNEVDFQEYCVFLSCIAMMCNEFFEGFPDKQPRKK

Going from `C[C@@H]1CN([C@H](C)CO)C(=O)c2cc(C#Cc3ccccc3)cnc2O[C@@H]1CN(C)C(=O)c1ccccc1F` to `CN(C)C(CNC(=O)CCc1nc2cc(Cl)ccc2n(Cc2ccccc2)c1=O)c1ccccc1` (centres undefined), the “activity change, negative = inhibition” value rises from 1.29% to 34.5%.

First: CN1CCc2c(sc(NC(=O)C3COc4ccccc4O3)c2C(N)=O)C1 (centres undefined)
Second: CCCC(=O)Nc1ccc2c(c1)C(=O)N(C)C[C@H](OC)[C@H](C)CN(Cc1ccccc1)[C@@H](C)CO2
The “activity change, negative = inhibition” value of the first is lower: -9.86% for the first, 2.23% for the second.

Going from `O=C(NCc1cc([N+](=O)[O-])ccc1O)c1cccnc1Sc1ccccc1` to `CC(C)[C@H](NC(=O)c1ccccc1F)C(=O)NCc1ccc(S(N)(=O)=O)cc1`, the “activity change, negative = inhibition” value falls from 0.274% to -2.08%.

Going from `Cc1cc(=O)oc2c3c(cc(OCC(=O)NCC(=O)N[C@H](C(=O)O)C(C)C)c12)OC(C)(C)CC3` to `CC(C)NC(=O)N1[C@@H](CO)[C@@H](c2ccccc2)C12CN(C(=O)Cc1cccnc1)C2`, the “activity change, negative = inhibition” value rises from -1.84% to 3.57%.

Going from `Cn1cnc(S(=O)(=O)N[C@@H]2C=C[C@@H](CC(=O)NCC3CC3)O[C@H]2CO)c1` to `CC1Sc2ccc(S(=O)(=O)N3CCC(C(=O)NCCc4ccccc4)CC3)cc2NC1=O` (centres undefined), the “activity change, negative = inhibition” value rises from -1.65% to 4.52%.

Compared with `C=CCNC(=O)/C(C#N)=C/c1c(N(Cc2ccccc2)Cc2ccccc2)nc2ccccn2c1=O`, `O=C1NC[C@H](c2ccccc2)OC(=O)[C@H](Cc2ccc(F)cc2)C/C=C\C[C@H]1CC(=O)N(CCO)Cc1ccccc1` is lower in “activity change, negative = inhibition” value: 5.76% for the first, 3.91% for the second.

Compared with `O=C(CCCN1C(=O)C2CC=CCC2C1=O)Nc1ccccc1F` (centres undefined), `CN(C)CC/C=C1/c2ccccc2COc2ccc(CC(=O)O)cc21` is lower in “activity change, negative = inhibition” value: -3.43% for the first, -4.99% for the second.
